Records with an inconclusive call do not appear. A number with no mark means an inactive call. Activity calls are given as the source filed them. Calls follow the shape of the dose curve; as a rule, active = well fitted curve in the direction sought with a large enough effect in the repeat runs; inconclusive = weak or mixed curves; inactive = no such curve, though single readings can be large; an effect the other way counts as inactive or inconclusive.
Target: Cytochrome P450 1A2 (Homo sapiens) (UniProt P05177)
Sequence (P05177 whole entry, looked up): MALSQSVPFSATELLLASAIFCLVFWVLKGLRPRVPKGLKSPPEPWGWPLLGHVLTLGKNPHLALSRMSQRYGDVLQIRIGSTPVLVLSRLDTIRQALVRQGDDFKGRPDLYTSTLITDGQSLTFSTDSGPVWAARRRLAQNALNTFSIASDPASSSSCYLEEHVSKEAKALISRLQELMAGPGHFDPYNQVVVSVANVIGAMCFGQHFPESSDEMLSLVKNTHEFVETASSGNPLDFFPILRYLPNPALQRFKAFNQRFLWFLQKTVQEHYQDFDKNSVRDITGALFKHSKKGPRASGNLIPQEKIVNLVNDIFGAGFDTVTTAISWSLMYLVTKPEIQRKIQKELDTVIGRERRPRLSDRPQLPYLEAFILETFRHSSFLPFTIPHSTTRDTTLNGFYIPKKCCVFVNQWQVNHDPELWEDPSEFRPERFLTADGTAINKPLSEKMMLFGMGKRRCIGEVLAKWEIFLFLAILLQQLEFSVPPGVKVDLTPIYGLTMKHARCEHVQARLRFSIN
Test: Cytochrome P450 Family 1 Subfamily A Member 2 (CYP1A2) small molecule antagonists: luciferase reporter qHTS assay (AID 1671199)
Conditions: P450-Glo CYP1A2 enzyme, luciferin luminescence, 1 h; series mostly up to 115 µM; activity change, negative = inhibition: at the top concentration
Procedure, shortened: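 P450-Glo CYP1A2, 1536-well qHTS: enzyme/proluciferin substrate + cpd (DMSO), 10 min RT; NADPH regen, 1 h RT; detection reagent, 20 min; luminescence, RLU.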
% is scaled to controls: 0 for no effect and ±100 for the full control effect; potency is read from the fitted curve at half-maximal effect.
Also: nearly all actives have a fitted effect of over 50% in size.

Row | SMILES | activity change, negative = inhibition | Potency
1 | CCOC(=O)NNc1ccc(N(CC)CC(C)O)nn1 (centres undefined) | -12.1% [at 53 µM] | 
2 | Cc1cc(=O)oc2cc(O)cc(O)c12 |  | 25.3 µM (active)
3 | CCN(CC)C(=O)c1cc(S(=O)(=O)Cc2ccccc2)c(N2CCC(c3ccccc3)CC2)cc1N(CC)CCN(C)C | -5.96% [at 53 µM] | 
4 | CCCCOC(=O)CC | -16% | 
5 | CC(CCc1ccccc1)NCC(O)c1ccc(O)c(C(N)=O)c1 (centres undefined) | -19.9% | 

Target: Voltage-gated inwardly rectifying potassium channel KCNH2 (Homo sapiens) (UniProt Q12809)
Sequence (Q12809 whole entry, looked up): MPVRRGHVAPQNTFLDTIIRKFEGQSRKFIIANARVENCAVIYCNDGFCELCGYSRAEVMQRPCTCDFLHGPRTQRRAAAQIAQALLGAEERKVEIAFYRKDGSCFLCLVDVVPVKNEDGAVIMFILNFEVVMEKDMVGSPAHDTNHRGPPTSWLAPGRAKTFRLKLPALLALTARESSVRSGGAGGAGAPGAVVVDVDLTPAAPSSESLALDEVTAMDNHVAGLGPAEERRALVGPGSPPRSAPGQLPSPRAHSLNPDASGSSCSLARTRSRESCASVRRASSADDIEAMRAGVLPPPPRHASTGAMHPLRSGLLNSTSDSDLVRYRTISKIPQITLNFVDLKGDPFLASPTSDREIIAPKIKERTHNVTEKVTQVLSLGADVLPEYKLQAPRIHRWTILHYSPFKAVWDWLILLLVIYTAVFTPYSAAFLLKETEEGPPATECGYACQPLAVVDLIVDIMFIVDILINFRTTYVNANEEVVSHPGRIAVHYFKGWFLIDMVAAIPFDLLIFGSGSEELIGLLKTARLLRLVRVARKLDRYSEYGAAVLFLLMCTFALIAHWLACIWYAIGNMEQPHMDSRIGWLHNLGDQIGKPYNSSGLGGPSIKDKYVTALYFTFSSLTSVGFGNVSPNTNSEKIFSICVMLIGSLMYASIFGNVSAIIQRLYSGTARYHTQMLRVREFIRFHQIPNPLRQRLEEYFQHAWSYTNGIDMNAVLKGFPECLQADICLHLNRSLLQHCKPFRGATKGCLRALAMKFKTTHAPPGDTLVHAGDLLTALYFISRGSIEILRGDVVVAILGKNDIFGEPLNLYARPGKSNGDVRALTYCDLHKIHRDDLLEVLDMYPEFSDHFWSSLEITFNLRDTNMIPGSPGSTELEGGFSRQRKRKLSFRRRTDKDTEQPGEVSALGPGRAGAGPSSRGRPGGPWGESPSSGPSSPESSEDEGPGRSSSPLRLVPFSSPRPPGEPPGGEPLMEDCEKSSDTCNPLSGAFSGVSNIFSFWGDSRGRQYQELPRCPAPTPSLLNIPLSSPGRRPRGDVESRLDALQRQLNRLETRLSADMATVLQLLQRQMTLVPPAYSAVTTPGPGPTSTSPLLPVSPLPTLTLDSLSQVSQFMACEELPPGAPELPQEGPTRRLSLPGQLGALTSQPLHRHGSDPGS
Test: Human Ether-a-go-go-Related Gene (hERG) channel small molecule antagonists: fluorescence cell-based qHTS assay (AID 1671200);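 as to activity change, negative = inhibition: hERG-expressing U2OS cells given a thallium stimulus after FluxOR II dye loading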
Conditions: hERG-U2OS cells, FluxOR thallium flux fluorescence; series mostly up to 76.8 µM; activity change, negative = inhibition: at the top concentration
Procedure, shortened: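 Quantitative HTS in hERG-U2OS cells: thallium entry through the channel reports activity, read as continuous 480/540 nm fluorescence over 2 min after stimulus addition.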

Row | SMILES | Potency | activity change, negative = inhibition
6 | COc1cccc2c1C(=O)c1c(O)c3c(c(O)c1C2=O)C[C@@](O)(C(C)=O)C[C@@H]3O[C@H]1C[C@H](N)[C@H](O)[C@H](C)O1 | inactive | 
7 | OC1CCC(C2CCCCC2)CC1 (centres undefined) |  | -27.9%
8 | CC[N+](CC)(CC)CCOc1ccc(/C=C/c2ccccc2)cc1 | 8.49 µM (active) | 
9 | CC(C)(c1cc(Br)c(OCC(Br)CBr)c(Br)c1)c1cc(Br)c(OCC(Br)CBr)c(Br)c1 (centres undefined) |  | 5.52% [at 35.3 µM]
10 | CCCC(=O)OC(C)(C)Cc1ccccc1 |  | -1.13%
11 | Cc1ccc(C(C)C)cc2c(C)ccc1-2 |  | 25.3% [at 35.3 µM]
12 | CC(C)CCCCCOC(=O)CCS |  | -14.6%
13 | CCN1C(=O)c2ccccc2C1Nc1ccc(OCCN2CCCCC2)cc1 (centres undefined) |  | -1.81% [at 35.3 µM]
14 | ClCCl |  | -5.3%
15 | O=C1C(c2[nH]c3ccc(S(=O)(=O)O)cc3c2O)=Nc2ccc(S(=O)(=O)O)cc21 |  | -6.08%
16 | C=Cc1ccccc1C=C |  | -1.04% [at 200 µM]
17 | COc1ccc(-c2coc3cc(O)ccc3c2=O)cc1 |  | 4.08%
18 | Cc1c(C)c2c(c(C)c1O)CC[C@@](C)(CCC[C@H](C)CCC[C@H](C)CCCC(C)C)O2 |  | 1.79%
19 | CC(C)(C)CC(C)(C)c1ccc(Nc2ccc(C(C)(C)CC(C)(C)C)cc2)cc1 |  | 0.578% [at 6.97 µM]
20 | CCC(C)n1ncn(-c2ccc(N3CCN(c4ccc(OC[C@H]5CO[C@](Cn6cncn6)(c6ccc(Cl)cc6Cl)O5)cc4)CC3)cc2)c1=O (some centres undefined) |  | -10.1% [at 35.3 µM]
21 | CCc1oc2ccccc2c1C(=O)c1cc(I)c(O)c(I)c1 |  | -28.2% [at 35.3 µM]
22 | O=C(O)O |  | 0.334% [at 6.97 µM]

Row | SMILES | Potency | activity change, negative = inhibition
23 | CCCCCCCCCCC[C@@H](C[C@@H]1OC(=O)[C@H]1CCCCCC)OC(=O)[C@H](CC(C)C)NC=O |  | -0.115% [at 35.3 µM]
24 | O[C@@H]([C@H](O)[C@H](O)CBr)[C@H](O)CBr |  | -2.9%
25 | COCCOc1cc2cc(C(=O)NC3CCN(C(C)C)CC3)n(CC(=O)Nc3ccc(Cl)cn3)c2cn1 |  | -9.38%
26 | OCCN1CCN(CCCN2c3ccccc3Sc3ccc(C(F)(F)F)cc32)CC1 | 3.38 µM (active) | 
27 | O=[N+]([O-])c1ccc(F)c(Cl)c1 |  | -6.87%
28 | O=C1NC(=O)[C@@H]2CC=CC[C@H]12 |  | 2.67%
29 | O=c1[nH]c2ccccc2n1CCCN1CCN(C(c2ccccc2)c2ccccc2)CC1 | 0.379 µM (active) | 
30 | O=C(O)CN(CCN(CC(=O)O)CC(=O)O)CC(=O)O |  | -1.4% [at 2.72 µM]
31 | Oc1c(I)cc(Cl)c2cccnc12 | inactive | 
32 | O=C(Nc1ccc2c(O)c(N=Nc3ccc(N=Nc4ccc(S(=O)(=O)O)cc4)cc3)c(S(=O)(=O)O)cc2c1)c1ccccc1 |  | -9.71%
33 | NC[C@H]1O[C@H](O[C@H]2[C@H](O[C@@H]3O[C@H](CO)[C@@H](O)[C@H]3O)C(O)[C@H](N)C[C@@H]2N)[C@H](N)[C@@H](O)[C@@H]1O (some centres undefined) |  | -0.219% [at 6.97 µM]
34 | Cc1cc(=O)oc2cc(O)cc(O)c12 |  | 1.56%
35 | CCN(CC)C(=O)c1cc(S(=O)(=O)Cc2ccccc2)c(N2CCC(c3ccccc3)CC2)cc1N(CC)CCN(C)C | 1.72 µM (active) | 
36 | CCCCOC(=O)CC |  | 8.72%
37 | CC(CCc1ccccc1)NCC(O)c1ccc(O)c(C(N)=O)c1 (centres undefined) | 19.5 µM (active) | 
38 | Cc1ccc(C)cc1 |  | 0.55%
39 | CCC(C)[O-].CCC(C)[O-].CCOC(=O)/C=C(/C)[O-].[Al+3] |  | 2.27%

— PubChem BioAssay (Tox21)
